# From publication PMC5540273 (PLoS ONE, 2017)
# Tested on: SNRK
# Settings: concentration: 1 μM, replicates: in singlicate; n = 1
# 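Further: KINOMEscan kinase panel screen.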
row,SMILES,%Inh [%]
1,CCn1c(-c2nonc2N)nc2c(C#CC(C)(C)O)nc(OC[C@H](N)c3ccccc3)cc21 [GSK943949],0
2,Cc1cccc(NC(=O)Nc2ccc(Oc3ncnc4ccn(C)c34)cc2)c1,0
3,O=C(Nc1cccc(Oc2ccc3nc(NC(=O)C4CC4)cn3n2)c1)c1ccccc1C(F)(F)F,0
4,O=C(Nc1ccccc1F)NC1CCN(c2ccnc(Nc3ccc(F)cc3)n2)CC1 [GSK1379800],0
5,NCCCC(NC(=O)c1cc(Br)c(-c2ccnc3[nH]ccc23)s1)c1ccccc1.O=C(O)C(F)(F)F.O=C(O)C(F)(F)F (stereo not drawn) [GSK1287544],6
6,COc1cccc(C(=O)Nc2cccc(Oc3ccc4nc(NC(=O)C5CC5)cn4n3)c2)c1,8
7,COC(=O)Nc1nc2cc(Oc3ccc(NC(=O)Nc4cc(C(F)(F)F)ccc4F)cn3)ccc2[nH]1.Cl.Cl [GW681170],0
8,Cc1ccc(C(=O)Nc2ccc(Nc3ccnc4cc(-c5nccs5)ccc34)cc2O)cc1.Cl [GW494702],0
9,CCc1ccc(-c2ccc3c(c2)-c2c(cnn2C)S(=O)(=O)N3C)cc1,0
10,CN(C)S(=O)(=O)c1cc(-c2ccc3nccc(-c4cccc(S(N)(=O)=O)c4)c3c2)cnc1N [GSK1669921],12
11,COc1cccc(NC(=O)NC2CCN(c3ccnc(Nc4cc(OC)c(OC)c(OC)c4)n3)C2)c1 (stereo not drawn) [GSK1379763],0
12,O=c1[nH]cc(-c2ccc(N3CCOCC3)cc2)c2sc(-c3cn[nH]c3)cc12 [GSK2276055],0
